# An excerpt weighted towards active compounds, which were near 6.5% of everything screened.
# HepG2 viability = HepG2 cytotoxicity, counter-screen for TGF-b inhibitors; HepG2 CAGA-GFP viability, ATP luminescence, 18 h; Potency, µM (titrated, usually from 46.1 µM), without a hit: top-dose activity change, negative = cytotoxicity, actives largely listed as cytotoxic; hit rate 0.76% among 410,000; AID 588856; also: potency is read from the fitted curve at half-maximal effect
#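 CellTiter-Glo luminescence gave cytotoxicity after 18 hours at 37 degrees C. The cells were HepG2 CAGA-GFP in 1% FBS DMEM, stimulated with 500 pg/mL TGF-beta after compound addition. %Activity was normalised to no-cell wells (complete cell-killing) and DMSO (no toxicity), and curves were fitted and classified.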
# HT1080NT lethal = kills 2HG-producing HT-1080-NT fibrosarcoma cells; AID 686970; Potency, µM (doses to about 46.1 µM), for inactives: top-dose activity, negative = less viability, actives largely listed as cytotoxic; HT-1080-NT fibrosarcoma viability, CellTiter-Glo ATP luminescence, 48 h; hit rate 1.6% among 360,000;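 also: NT is the 2HG producing partner of a matched IDH1 knockdown line; potency is read from the fitted curve at half-maximal effect; 0% = DMSO-treated cells and -100% = media-only wells without cells; nearly all actives have a fitted effect of over 55% in size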
#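 Compounds were tested in concentration-response format on HT-1080-NT cells for 48 hours at 37 degrees C. Cell viability came from CellTiter-Glo luminescence; curves were classified by r2, response magnitude and activity.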
# HT1080 IDH1KD tx = toxicity to HT-1080 IDH1 knockdown cells (counter line); HT-1080 IDH1 knockdown viability, ATP luminescence, 48 h; Potency, µM (titrated, usually from 46.1 µM), for inactives: top-dose activity, negative = toxicity, usual class: cytotoxic; hit rate 2% among 360,000;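 also: potency is read from the fitted curve at half-maximal effect; 0% = DMSO wells and -100% = cell-free medium wells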
#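 Knockdown cells (IDH1KD HT-1080) received compounds 2 h after plating at 750 cells/well and were kept 48 h at 37 °C in 5% FBS RPMI. A CellTiter-Glo luminescence read gave % activity for curve fitting.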
# TGFb inhibitor = inhibitors of TGF-b signaling. hit rate 1.2% among 410,000. Potency, µM (highest dose often 46.1 µM), for the others: top-dose activity, negative = inhibition, usual class: inhibitors. HepG2 CAGA-GFP TGF-b/SMAD3 reporter, GFP fluorescence, 18 h; TGF-beta stimulated, 500 pg/mL final; also: potency is read from the fitted curve at half-maximal effect; % is scaled to controls: 0 for no effect and ±100 for the full control effect; nearly all actives have a fitted effect of over 65% in size
#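 HEPG2 CAGA-GFP cells (1000/well, DMEM with 1% FBS) were pre-incubated 2 h at 37 degrees C, given compound by pin tool, then stimulated with TGF-beta at 500 pg/mL final for 18 h before per-cell GFP fluorescence imaging.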
# IL-1B inflam inh = inflammasome signaling inhibition, IL-1 beta readout | hit rate 4.7% among 360,000 | THP-1 LPS/ATP IL-1B secretion, AlphaLISA, 16 h; stronger effect = lower value | activity change, % at 57.5 µM; in the data active = activity change below about -50%; inconclusive = mostly about -30% to -49%; also: % is scaled to controls: 0 for no effect and ±100 for the full control effect
#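 THP-1 cells pretreated 1 hr with compounds (up to 57.5 uM final), then stimulated with LPS (250 ng/mL final) plus ATP (1.25 mM final); secreted IL-1B measured by AlphaLISA after 16 hr, decreased signal indicating inhibition.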
# Giardia killer = Giardia lamblia killing; hit rate 0.15% among 340,000; Giardia lamblia trophozoite viability; AID 540267; activity change, % at 7.66 µM, hits read low; in the data active = activity change below about -80%; inconclusive = between about -30% and that limit;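 also: parasites exposed to compound for two days anaerobically before the ATP read; % is scaled to controls: 0 for no effect and ±100 for the full control effect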
#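 Viability, read as ATP luminescence: trophozoites at 100 cells/well, compound added, 48 hrs anaerobic at 37 deg C, then 15-30 min room-temperature development before reading.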
# * = called active by the depositor; i = inactive; ? = inconclusive; · = not tested or not shown. Unless noted, calls follow the shape of the dose curve; as a rule, active = well fitted curve in the direction sought with a large enough effect; inconclusive = small, poorly fitted or top-dose-only effect, or another doubt; inactive = no such curve, though single readings can be large; an effect the other way counts as inactive or inconclusive.
SMILES,HepG2 viability,HT1080NT lethal,HT1080 IDH1KD tx,TGFb inhibitor,IL-1B inflam inh,Giardia killer
CC1C(=O)OC(c2ccc(Cl)cc2)C(C)(C)C1=O (configuration not stated),0%,14%,2%,-5%,0,6
CCc1ccc(/C=C/C(=O)c2cc(Br)ccc(=O)c2O)cc1,-76%,21µM*,?,?,-1,-20
O=C(c1cnccn1)N(Cc1ccco1)C1(C(=O)NC2CCCC2)CCCCC1,3%,12%,9%,6%,31,4
COCc1nc2ccccc2n1Cc1ccc(C(C)(C)C)cc1,-59%,·,·,10µM*,·,·
CC[n+]1c(/C=C/C=C/N(C(C)=O)c2ccccc2)sc2cc(OC)ccc21,-37%,?,?,168%,-117*,8
C=C1C(=O)OCC2C(C(=O)O)=CC3C(C)C(C)=CC123 (configuration not stated),-36%,-11%,?,?,-70*,·
CCc1cccc(C)c1NS(=O)(=O)c1ccc(-n2cccn2)cc1,-23%,·,·,?,·,·
c1ccc2c(c1)CCN(c1ncnc3c1[nH]c1ccccc13)C2,-61%,?,?,?,-84*,-5
COCc1nnc(NC(=O)c2c(-c3c(Cl)cccc3Cl)noc2C)s1,-22%,?,21µM*,2%,20,38
COc1cc2cc(CN(CCCN3CCOCC3)C(=O)Nc3ccc(F)cc3)c(=O)[nH]c2cc1OC,-15%,-16%,-11%,20%,-25,-4
CCCCC[n+]1cccc2c3ccccc3ccc21,-8%,?,9.2µM*,?,-77*,28
COc1ccc(C(=O)N/N=C/c2ccc(OC)c(CSc3ccccn3)c2)cc1,1%,-1%,-6%,3%,?,4
Cc1ccc(C)c(N2CCN(C(=O)c3cccn4c(=O)c5sccc5nc34)CC2)c1,-23%,13µM*,16µM*,-20%,42,12
Cc1ccc(-c2nc(Nc3cccc(O)c3)c3ccccc3n2)cc1,-71%,?,-28%,?,?,-18
Cc1ccc(S(=O)(=O)NC(=O)C2(C)CCN2C(=O)C2CC2)cc1 (configuration not stated),13%,20%,15%,-1%,8,·
Cc1cc(N/N=C/c2ccc([N+](=O)[O-])o2)nc2ccccc12,-56%,-12%,-14%,7%,-25,-82*
CCCC(=O)N1CCN(c2ccc(NC(=O)c3ccc([N+](=O)[O-])o3)cc2)CC1,-90%,13µM*,6.5µM*,?,-109*,-82*
CN(C(=O)c1cccc(NC(=O)Cc2ccc(NC(=O)C3CCN(C(=O)C4CCCC4)CC3)cc2)c1)C1CCCC1,-7%,4%,-11%,-14%,-3,-7
O=C(Nc1cc(Sc2ccccn2)cc([N+](=O)[O-])c1)c1cccc(Cl)c1,-69%,?,?,11µM*,?,-3
O=C(Nc1ccncc1)c1ccc2c(c1)OCCO2,-16%,1%,-10%,-11%,2,2
Cc1c(CCNC(=O)c2ccc(Br)o2)sc2nc(-c3ccc(Cl)cc3)nn12,-33%,·,·,11µM*,·,·
Cn1c(SCC(=O)N2CCN(S(=O)(=O)c3ccccc3)CC2)nc2ccccc21,-9%,-2%,-2%,-4%,24,-6
CCOC(=O)C1=CCN(S(=O)(=O)c2ccccc2)C1c1ccc(C)cc1 (configuration not stated),-7%,1%,0%,-25%,19,·
CNc1nc(Nc2ccc(C(C)=O)cc2)nc(OC(C(F)(F)F)C(F)(F)F)n1,8%,-14%,-23%,31%,-58*,-8
CCC(=O)N1c2ccccc2CC1C(=O)NCCCN1CCN(c2ccc(OC)cc2)CC1 (configuration not stated),3%,·,·,22%,·,·
SMILES,HepG2 viability,HT1080NT lethal,HT1080 IDH1KD tx,TGFb inhibitor,IL-1B inflam inh,Giardia killer
COc1ccc(CNC(=O)C(=O)NCCC2CCCCN2S(=O)(=O)c2ccccc2)cc1 (configuration not stated),0%,-4%,-7%,-8%,-12,-4
CCOc1ccc(N)c(SSc2cc(OCC)ccc2N)c1,10µM*,?,?,6.3µM*,0,-19
Cc1noc(C)c1COc1ccc(C(=O)NNC(=O)c2ccccc2F)cc1,-6%,?,6.5µM*,3%,18,-10
COc1ccccc1NS(=O)(=O)c1ccc(C)c(NS(=O)(=O)c2cc(C(=O)O)cc(C)c2C)c1,-1%,6%,27%,-8%,i,15
COc1ccc(/C=C/C(=O)Nc2cccnc2Cl)cc1,-50%,-8%,-8%,1%,0,-20
CCc1ccc(NC(=O)CSc2nc(NS(=O)(=O)c3ccccc3)cc(=O)[nH]2)cc1,-28%,?,?,?,-55*,6
c1ccc(Cn2c(Sc3nnnn3-c3ccccc3)nnc2-c2ccccc2)cc1,-9%,-17%,-9%,-1%,-59*,-1
CCC(=O)Nc1c(C#N)c2nc3ccccc3nc2n1-c1ccc(C)cc1,-18%,2%,-1%,-23%,34,-1
CCCCn1nnnc1C(c1ccccc1)N1CCN(C/C=C/c2ccccc2)CC1 (configuration not stated),-18%,?,?,?,-9,·
COc1ccc(-c2nc(C)c(CCNS(=O)(=O)c3cc(Cl)ccc3Cl)s2)cc1,-6%,·,·,?,·,·
COC(=O)N/N=C/c1cn(CCOc2ccc(OC)cc2)c2ccccc12,-36%,-10%,-11%,?,-21,-10
Nc1nc(SCC(=O)NCC2CCCO2)[nH]c(=O)c1NC(=O)c1ccc(F)c(F)c1 (configuration not stated),-5%,-13%,-19%,29%,i,20
O=C(CCN1Cc2ccccc2C1)c1ccc2c(c1)OCCO2,10µM*,?,11µM*,13µM*,-90*,1
COc1ccc(C(=O)Oc2cc3c4c(c2)C(C)=CC(C)(C)N4C(=O)C3=O)cc1OC,-8%,0%,-4%,2%,10,-26
CC(=O)c1ccc2c(c1)N(CCCN1CCC(CCO)CC1)c1ccccc1S2,-29%,·,·,17%,0,-5
O=C(Nc1ccccc1N1CCCC1)c1ccc([N+](=O)[O-])o1,-81%,?,?,25µM*,-93*,?
N=C1SCC(=O)N1c1ncc(Cc2ccc(F)cc2)s1,-27%,?,16µM*,?,-104*,-5
CC(=O)Nc1cc(-c2ccc(N3CCN(C)CC3)cc2)cn2c(-c3ccc(F)c(Cl)c3)cnc12,-99%,21µM*,16µM*,?,·,·
